FBPA coupling cs: qHTS Assay for Inhibitors of Fructose-1,6-bisphosphate Aldolase from Giardia Lamblia: Coupling assay counterscreen. coupling enzyme system counterscreen, AmpLite Red fluorescence. AID 2472, 2010. activity change, negative = inhibition, % at 58.2 µM, hits read low. 290,000 tested, 0.67% active; in the data active = activity change below about -30%
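Counterscreen lacking aldolase: glyceraldehyde-3-phosphate coupling-enzyme reagent preincubated 10 min at RT with compound (at 57.5 uM final), then substrate/coupling system with AmpLite Red added; fluorescence read at 525/598 nm after 20 min RT.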
Sfp PPTase inh: qHTS Assay for Inhibitors of Bacillus subtilis Sfp phosphopantetheinyl transferase (PPTase) | 4'-phosphopantetheinyl transferase ffp (Bacillus subtilis), Q9F4F7 | Biochemical Sfp PPTase activity, qHTS | Potency, µM, actives largely listed as inhibitors | 310,000 tested, 3.5% active | AID 1490, 2009;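 note: the enzyme is Sfp with the accession as filed and its product quenches rhodamine fluorescence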
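Buffer: 50 mM Hepes-Na pH 7.6, 10 mM MgCl2, 0.01% Nonidet P-40, 0.01% BSA. Enzyme 15 nM, pre-exposed to compound 15 min; substrates then added and fluorescence change tracked over 30 min.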
Giardia killer: Small Molecules that selectively kill Giardia lamblia: qHTS; Giardia lamblia trophozoite viability; activity change, % at 7.66 µM, hits read low; 340,000 tested, 0.15% active; AID 540267, 2011; in the data active = activity change below about -80%; inconclusive = between about -30% and that limit;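 note: parasites exposed to compound for two days anaerobically before the ATP read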
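Anaerobic 48 hrs incubation at 37 deg C of 100 trophozoites/well with test compounds; ATPLite 1-Step luminescence, 15-30 min RT, reports cellular ATP as viability.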
ELG1 DNA repair: qHTS screen for small molecules that inhibit ELG1-dependent DNA repair in human embryonic kidney (HEK293T) cells expressing luciferase-tagged ELG1; AID 504467, 2011; HEK293T ELG1-luciferase reporter, luminescence, 16 h; DNA damage induced by 5-fluorouridine; 330,000 tested, 2.3% active; Potency, µM (highest dose often 46.1 µM), most hits filed as inhibitors; note: nearly all actives have a fitted effect of over 55% in size
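Overnight (16 hr) co-exposure of 2,000 cells/well to 5-fluorouridine and compound at 37 °C preceded detection. Luciferase was quantified via ONE-Glo luminescence; loss of signal denotes inhibition.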
Hits are given with their value; – = inactive; ? = inconclusive; · = not tested or not shown; ! = repeats disagree. A selection: hits, their analogues and other compounds. The true share with any hit is near 5.5%. Unless noted, calls come from the whole dose curve; as a rule, active = well fitted curve in the direction sought with a large enough effect; inconclusive = small, poorly fitted or top-dose-only effect, or another doubt; inactive = no such curve, though single readings can be large; an effect the other way counts as inactive or inconclusive.

SMILES | FBPA coupling cs | Sfp PPTase inh | Giardia killer | ELG1 DNA repair
CN1Cc2c(ccc3c2OCO3)C2C(O)Cc3cc4c(cc3C21)OCO4 (stereo unspecified) | – | – | · | ·
Cc1ccc(CC(=O)N2CCN(Cc3ccccc3)CC2)cc1 | – | – | – | ?
O=C(O)c1ccccc1SCC(=O)N1c2ccccc2Sc2ccccc21 | – | 89.1µM | – | ?
COc1ccc2c3c([nH]c2c1)C(C)=NCC3 | – | – | – | 9.2µM
O=C(C1c2ccccc2C(=O)N2CCc3ccccc3C12)N1CCC2(CC1)OCCO2 (stereo unspecified) | – | – | – | –
CC(C)[C@H]1C(=O)N2CCC[C@H]2[C@]2(O)O[C@](NC(=O)[C@@H]3C=C4c5cccc6[nH]cc(c56)C[C@H]4N(C)C3)(C(C)C)C(=O)N12 | -45.9 | 56.2µM | – | –
COc1ccc(-c2n[nH]c(=S)n2-c2ccc3c(c2)OCCO3)cc1OC | – | ? | – | ?
O=c1[nH]c(=S)n(-c2ccccc2)c(O)c1/C=N/N1CCCCC1c1cccnc1 (stereo unspecified) | – | 50µM | – | –
S=c1[nH]c2ccccc2[nH]1 | – | – | – | –
CN1C(=O)C(=Cc2ccc(N3CCCCCC3)cc2)C(=O)N(C)C1=O | – | ? | – | ?
O=C(Nc1cccc(C(=O)Nc2cc(C(=O)Nc3ccc([S+](=O)([O-])[O-])c4cc([S+](=O)([O-])[O-])cc(SOOO)c34)ccc2F)c1)Nc1cccc(C(=O)Nc2cc(C(=O)Nc3ccc([S+](=O)([O-])[O-])c4cc([S+](=O)([O-])[O-])cc([S+](=O)([O-])[O-])c34)ccc2F)c1 | – | ? | · | ·
NC(=O)c1ccsc1NC(=O)COC(=O)Cc1ccccc1 | · | · | – | –
Cn1ccnc1P(=S)(c1nccn1C)N1CCOCC1 | – | ? | – | –
Cc1cccc(N2C(=O)/C(=C/N3CCN(C(=O)c4ccco4)CC3)C(=O)NC2=S)c1 | – | ? | – | –
CCOc1cccc(OCC)c2c(C)[n+](CC3CCCO3)c(C)c1-2 (stereo unspecified) | – | 56.2µM | – | –
CN1CCCCC1Cn1cc(C(=O)c2cc([N+](=O)[O-])ccc2I)c2ccccc21 (stereo unspecified) | – | – | · | ·
Cc1ccccc1C1=NCC(=O)N(CC(=O)NCc2ccco2)c2sc3c(c21)CCCC3 | – | 50µM | – | ?
Cc1ccc(N2C(=O)/C(=C/N3CCN(C(=O)c4ccco4)CC3)C(=O)NC2=S)cc1C | – | 44.7µM | – | –
C[C@]12CCC3C(CC[C@H]4C[C@@H](O)CC[C@]34C)[C@@H]1CCC2=O (stereo partly specified) | – | – | · | ·
Cc1ccc(C(=O)Nc2nc3ccccc3n2CCN2CCCC2)cc1 | – | – | – | ?
Nn1c(Cc2cccc3ccccc23)n[nH]c1=S | – | 7.1µM | – | –
CN(C)c1nc(-c2ccccc2)[n+](C)s1 | – | 17.8µM | – | –
C[C@H](CCC(=O)O)[C@H]1CC[C@@H]2[C@H]3CC[C@H]4C[C@H](O)CC[C@]4(C)[C@@H]3CC[C@@]21C | – | – | · | ·
CC(=O)OC(CC(=O)O)C[N+](C)(C)C (stereo unspecified) | – | – | – | 18.4µM
C=C(C)[C@]12C[C@@H](C)[C@@]34O[C@](Cc5ccccc5)(O[C@@H]1[C@@H]3C=C(COC(=O)Cc1ccc(O)c(OC)c1)C[C@]1(O)C(=O)C(C)=C[C@@H]41)O2 | – | – | · | ·
SMILES | FBPA coupling cs | Sfp PPTase inh | Giardia killer | ELG1 DNA repair
C=CC[C@H](CC(=O)N(CCO)Cc1ccccc1)C(=O)NC[C@H](OC(=O)[C@@H](CC=C)CC(=O)OC(C)(C)C)c1ccccc1 | · | · | – | 20.6µM
COc1ccc(N2CC(C(=O)NCc3ccco3)CC2=O)cc1 (stereo unspecified) | – | ? | ? | –
COc1cc2c3cc1Oc1cc(ccc1O)C[C@@H]1c4c(cc(OC)c(O)c4Oc4cccc(c4)C[C@H]3N(C)CC2)CC[N+]1(C)C | – | – | · | ·
NCC(O)c1cccc(O)c1 (stereo unspecified) | · | – | · | ·
CN1CCN(c2ccc([N+](=O)[O-])c3cccnc23)CC1 | – | – | -84 | –
CCOc1ccc2nc(N=Nc3c(O)[nH]c(=S)[nH]c3=O)sc2c1 | – | 56µM | – | –
COc1cc2c(cc1OC)[C@@H]1C(=O)c3ccc4oc(C(C)C)cc4c3OC1CO2 (stereo partly specified) | – | – | · | ·
C=C/C(=C/C(=O)C[C@H](C)C[C@@H](C)CC[C@H](O)[C@H](C)C(=O)C[C@@H](O)[C@H](C)[C@@H](C)OC(=O)C[C@@H](O)C1=C(C)C(=O)OC1=O)CC | – | – | · | ·
CN1CCN(C(=S)c2ccc([N+](=O)[O-])cc2)CC1 | – | 13µM | – | ?
O=C1NC(=O)N(c2ccccc2)C(=O)/C1=C\c1ccc2c3c(cccc13)CC2 | – | 40µM | · | –
CC(C)C[C@H](NC(=O)[C@H](CC(C)C)NC(=O)[C@H](Cc1ccccc1)NC(=O)[C@@H](N)Cc1ccc(O)cc1)C(=O)N[C@@H](CCCN=C(N)N)C(=O)N[C@@H](CC(N)=O)C(=O)N1CCC[C@H]1C(=O)O | – | – | · | ·
O=C1NC(=O)N(Cc2ccco2)C(=O)/C1=C\c1cccn1CCOc1ccc(Cl)cc1 | – | 45µM | – | ?
NC(CCP(=O)(O)O)C(=O)O (stereo unspecified) | · | 50µM | · | ·
COc1ccc(OC)c(-n2c(O)c(/C=C3\C(C)=Nc4ccccc43)c(=O)[nH]c2=O)c1 | – | – | – | –
COc1ccc(-c2nc3ccccc3c(=O)o2)cc1 | – | – | – | ?
Cc1ccc(S(=O)(=O)NN)c(C)c1N1CCCC1=O | – | 56.2µM | – | –
CN1C[C@@H](C(=O)N[C@@]2(C)O[C@]3(O)C4CCCN4C(=O)[C@@H](Cc4ccccc4)N3C2=O)C=C2c3cccc4[nH]cc(c34)C[C@@H]21 (stereo partly specified) | -32 | – | · | ·
COc1ccc(C=C2C(=O)N(C)C(=O)N(C)C2=O)cc1CSc1ccccn1 | – | 45µM | – | ?
c1ccc2sc(C3(N4CCCC4)CCCCC3)cc2c1 | · | – | · | ·
CCC(=NCc1cc(OC)cc(OC)c1)c1c(O)n(C2CCCCC2)c(=O)[nH]c1=O | – | – | – | 16µM
COP(=O)(OC)[C@@H](O)C(Cl)(Cl)Cl | – | – | · | ·
CC(=O)Nc1ccc(S(=O)(=O)N(C)CCOCc2ccccc2)cc1 | – | – | – | ?
CCOP(=O)(OCC)c1nc(-c2cccc3ccccc23)oc1N1CCCCC1 | – | – | – | 23.1µM
COc1ccccc1N1C(=O)NC(=O)/C(=C/c2ccc3c4c(cccc24)CC3)C1=O | – | 11µM | – | ?
CC(C)=CCCC1(C)C=Cc2c(O)c3c(c(CC=C(C)C)c2O1)OC12C(=CC4CC1C(C)(C)OC2(C/C=C(/C)C(=O)O)C4O)C3=O (stereo unspecified) | – | 50µM | · | ·
Cc1ccccc1N1C(=O)NC(=O)/C(=C\c2ccc3c(c2)CCCN3Cc2ccccc2)C1=O | – | 79µM | – | –
CCCCn1c(O)c(C(C)=NCc2cc(OC)cc(OC)c2)c(=O)[nH]c1=O | – | – | – | 23µM
